# Experimental data as given in PubChem BioAssay (NCI).
# This is part of a sample that, as a whole, favours compounds with a hit. Of some 79,000 tested, about 15% had one in any assay. Unmarked numbers belong to inactive results. The source made the active and inactive calls. No stated cut-off is given here; in the data, active means growth inhibition above about 70%; inactive means the rest.
# Legend:
# [1] = NCI Yeast Anticancer Drug Screen. Data for the rad50 strain (AID 155);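 further: 0% = growth of vehicle-only cultures of the same strain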; settings: S. cerevisiae rad50 strain growth inhibition; at 50.0 µM; active compounds read high
# How it was run: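 Readout: growth inhibition relative to vehicle-treated cultures. Compound exposure was carried out in a genetically defined yeast strain deficient in DNA damage repair.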
# [2] = NCI Yeast Anticancer Drug Screen. Data for the mec2-1 strain (AID 157); settings: S. cerevisiae mec2-1 strain, at 50.0 µM, active compounds read high
# How it was run: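 Yeast mec2-1 mutant treated with compound. Readout: growth inhibition vs vehicle controls.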
# [3] = NCI Yeast Anticancer Drug Screen. Data for the sgs1 mgt1 strain (AID 161);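 further: 0% = growth of cultures given vehicle only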; settings: S. cerevisiae sgs1 mgt1 strain, at 50.0 µM, active compounds read high
# How it was run: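 Genetically altered yeast, compound exposure, growth inhibition relative to vehicle.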
# [4] = NCI Yeast Anticancer Drug Screen. Data for the cln2 rad14 strain (AID 165);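 further: 0% = growth equal to vehicle treated cultures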; settings: S. cerevisiae cln2 rad14 strain, at 50.0 µM, active compounds read high
# How it was run: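 cln2 rad14 yeast strain; compound exposure; growth inhibition read vs vehicle controls.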
# [5] = NCI Yeast Anticancer Drug Screen. Data for the bub3 strain (AID 167); settings: S. cerevisiae bub3 mutant strain, at 50.0 µM, active compounds read high
# How it was run: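 Readout: yeast growth inhibition, expressed relative to vehicle-only wells. The test organism is a mutant strain from a panel with lesions in DNA repair or checkpoint genes.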
# [6] = NCI Yeast Anticancer Drug Screen. Data for the mlh1 rad18 strain (AID 175); settings: S. cerevisiae mlh1 rad18 strain growth inhibition; at 50.0 µM; active compounds read high
# How it was run: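 Yeast w/ defined DNA-repair lesions; compound exposure; growth vs vehicle controls → % inhibition.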
Structure (SMILES),growth inhibition [1],growth inhibition [2],growth inhibition [3],growth inhibition [4] [%],growth inhibition [5],growth inhibition [6]
O=C(O)C(CCCN1C(=O)c2ccccc2C1=O)N1C(=O)c2ccccc2C1=O (centres undefined),-13.1%,-3.3%,-12.3%,-13.8,-0.35%,-6.95%
CCCCCCCCCCCCCCCCn1cnc2c(Cl)ncnc21,23.2%,3.9%,-19.5%,12.8,-2.6%,2.55%
NC(=O)c1csc(NC2OC(CO)C(O)C(O)C2O)n1 (centres undefined),23.1%,-8.8%,0.05%,14.8,-0.25%,-0.05%
O=C(/C=C\c1ccc(/C=C\C(=O)c2ccccc2O)cc1)c1ccccc1O,8.5%,-13.3%,-8.75%,-3.75,22.2%,-23.3%
O=c1[nH]cc(NS(=O)(=O)O)c(=O)[nH]1,-2.15%,-5.4%,6.5%,1.45,2.95%,-0.55%
C#CC(O)(CC)CCCC (centres undefined),-8.85%,-13.4%,10.2%,-18.5,-10.9%,-4.25%
COc1ccc(/C=C(/NC(=O)c2ccccc2)C(=O)O)c(OC)c1C,2.4%,0.45%,1.3%,-66,-17.2%,-7.65%
CC(NC(=O)C1CCCN1C(=O)OCc1ccccc1)C(=O)O (centres undefined),-7.7%,31.1%,-10.5%,2.1,-13.2%,-19.6%
OCC(OC/C=C/CCl)c1ccc(Cl)cc1 (centres undefined),-6.75%,8.7%,0.2%,-0.15,-9.5%,-15.9%
COC(=O)C(Cc1c[nH]c2ccccc12)NC(=O)c1ccccc1NC(=O)OCc1ccccc1 (centres undefined),5.85%,-13.1%,9.15%,-14.1,15.1%,7.65%
CCCCC1(O)CC2CC1C(C)C2(C)C (centres undefined),0.3%,7.75%,-3.45%,22.1,16.4%,2.5%
COC(=O)C(C(=O)C(=O)Nc1nc2ccc(OC)cc2s1)c1cnc2ccccc2n1 (centres undefined),-13.2%,-23.2%,-45%,22.6,-7.5%,-6.15%
O=Cc1ccc(/C=C2\NC(=O)NC2=O)cc1,-6.25%,-7.9%,-26.9%,-0.05,-9.3%,-5.55%
NC(=O)NC(=O)c1ccco1,52.7%,-1.55%,28.9%,17.1,-1.3%,16%
NC(=S)N/N=C/c1ccco1,-26.2%,-11.3%,-18.3%,-67.2,-23.9%,-8.2%
CCN(CC)CCOC(=O)C1c2ccccc2Oc2ccccc21,25.2%,-31.5%,9.1%,13.9,21.4%,15.3%
CCCCCCCCCC[CH2][Sn]([CH2]CCCCCCCCCC)([CH2]CCCCCCCCCC)[CH2]CCCCCCCCCC,5.8%,7.8%,-3.4%,-16.3,-1.25%,23.7%
Cn1cc(C2(C)CC(C)(C)c3c2n(C)c2ccccc32)c2ccccc21 (centres undefined),0.3%,-16.1%,-12.2%,7.15,-17.9%,2.95%
Cc1ccc(N=C2C(c3ccccc3)=C(SC3=C(c4ccccc4)C(=Nc4ccc(C)cc4)c4ccccc43)c3ccccc32)cc1,12.9%,0.7%,3.9%,15.2,-3%,-8.65%
CCC(C)N=C1NS(=O)(=O)c2ccccc21 (centres undefined),9.5%,-3.3%,-2.4%,33.2,-8.55%,7.85%

Structure (SMILES),growth inhibition [1],growth inhibition [2],growth inhibition [3],growth inhibition [4] [%],growth inhibition [5],growth inhibition [6]
O=C1NC(=O)C2C1C1C=C3c4ccccc4N(c4ccccc4)C32[C@H]2C(=O)NC(=O)[C@@H]12 (some centres undefined),-3.4%,-13.2%,7.15%,24.9,17.4%,-4.9%
N#CC(C(=O)/C(=N\NC(N)=O)C(C#N)c1ccc(Cl)cc1)c1ccc(Cl)cc1 (centres undefined),-33.6%,-7.25%,-22.1%,2.4,-7.05%,-4.3%
CC1C(c2ccccc2)NC(c2ccccc2)C(C)C1(O)c1ccccc1 (centres undefined),10.3%,5.3%,11.6%,-23.1,11.1%,16.4%
COc1ccc(C(CC(=O)O)c2ccc(OC)c(OC)c2)c(OC)c1 (centres undefined),3.4%,-1.25%,-6.65%,-59.9,-1.6%,5.15%
O=c1oc2ccc3ccccc3c2c2c1CCCCC2,-13.9%,-4.05%,-14.8%,-22.1,-8.05%,-26.5%
CCN(CC)CCN1c2ccccc2Sc2ccc3ccccc3c21,37.5%,0.8%,2.7%,3.4,38.5%,58.5%
COc1ccccc1/C=N/NC(=O)CCCCCCCCC(=O)N/N=C/c1ccccc1OC,0.95%,-4%,-4.4%,-11.2,-5.5%,14.5%
C=C(C)c1ccccc1S(=O)(=O)c1ccccc1C(C)(C)O,-23.4%,5.1%,6.25%,55.1,36.5%,9.1%
CNC(=S)N(C)c1ccccc1,0.6%,-9.85%,-15.9%,-57.4,8.05%,-23.3%
COC(=O)C(O)C(O)C(O)C(O)C(=O)OC (centres undefined),2.2%,17.4%,10.8%,-5.65,11.2%,13.3%
CCc1ccccc1N1C(=O)C(=O)C(c2nc3ccccc3s2)C(=O)C1=O,12.7%,5.05%,17.2%,15.5,2.3%,10.3%
COC(=O)c1ccc(NC(C)=O)c([N+](=O)[O-])c1,3.35%,-7.7%,-11.4%,-21.9,-26.1%,16.4%
CCOC(=O)C1=C(SC)SC(C(=O)OCC)C2C=C(C)C=CN12 (centres undefined),-5.2%,-19.4%,-10.7%,5.05,-32.9%,3.75%
COC(=O)c1ccc(NCc2cc(O)ccc2O)cc1O,88.5% (active),90.5% (active),83.7% (active),67.7,84.8% (active),91.5% (active)
O=C(O)C1CC2CC(=O)C1C2 (centres undefined),12.8%,-5.45%,-0.85%,-9.75,3.4%,9%
CCSc1nc(C)c(C)c(=O)[nH]1,14.2%,-10.9%,22.4%,16,21.8%,12.8%
CC1OC(CO)C2OC(C)OCC2O1 (centres undefined),-14.2%,-13.9%,-12.8%,-18.1,5.75%,3.95%
COC(=O)CC1(O)C=CCCC1c1ccccc1 (centres undefined),-23.2%,-7.6%,2.35%,0.3,-7.5%,-35%
CC(=O)OCC1OC(n2c(=O)n(-c3ccccc3)c(=O)c3ccccc32)C(OC(C)=O)C(OC(C)=O)C1OC(C)=O (centres undefined),-12.8%,11.3%,-7.9%,19.1,-6.85%,4.65%
